The full list was thinned out, with hits kept by preference.
IDE exosite inh = exo-site inhibitors of human insulin-degrading enzyme. 6.3% of 17,000 active. z-score at 20 µM. P14735. AID 1259349. purified IDE, FL-6b probe fluorescence polarization; hits give low values;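 active means z-score of -3 or lower, meaning strong loss of probe binding signal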;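 further: His-tagged human IDE residues 42-1019 made in E. coli with 30 nM FL-6b probe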
Numbers stand for hits; n = inactive; ! = not confirmed by another sample.

SMILES	IDE exosite inh
CCC(=O)N1[C@H](CNC(=O)COC)[C@H](c2ccc(-c3ccccc3)cc2)[C@@H]1CO	n
COc1ccc(C#Cc2ccc([C@@H]3[C@H](CO)N4CCCCN(C(=O)Nc5cccc(F)c5)C[C@@H]34)cc2)cc1	n
CC(C)NC(=O)N1[C@@H](CO)[C@@H](c2ccccc2)C12CN(Cc1cc(F)cc(F)c1)C2	n
CC(=O)N1CC(=O)N2[C@H](C1)[C@H](c1ccc(C#Cc3cccnc3)cc1)[C@@H]2CO	n
FC(F)(F)c1ccccc1CN1[C@@H]2CNC[C@H]1C2c1ccc(-c2ccncc2)cc1 (stereo partly drawn)	n
O=C(C1CC1)N1CC(=O)N2[C@H](C1)[C@@H](c1ccc(Br)cc1)[C@@H]2CO	n
C[C@H](CO)N1C[C@H](C)[C@H](CN(C)S(=O)(=O)c2cccs2)Oc2ccc(NC(=O)Nc3cccc4ccccc34)cc2C1=O	n
OC[C@H]1[C@@H](c2ccc(-c3ccc(F)cc3)cc2)[C@H]2CN(Cc3ccncc3)CCCCN21	n
CN(C)C(=O)c1cccc(-c2ccccc2[C@@H]2[C@@H](C#N)N(C(=O)C3CCCCC3)[C@@H]2CO)c1	n
Cc1ccccc1-c1ccc(C2[C@@H]3CN(S(=O)(=O)Cc4ccccc4)C[C@H]2N3)cc1 (stereo partly drawn)	n
O=C(CN1CCOCC1)N1CCCCN2[C@@H](CO)[C@@H](c3ccc(-c4ccccc4)cc3)[C@@H]2C1	n
CN(C)C(=O)c1ccc(-c2ccc(C3[C@@H]4CN(S(=O)(=O)Cc5ccccc5)C[C@H]3N4)cc2)cc1 (stereo partly drawn)	-4.2
CCC(=O)N1[C@H](CO)[C@@H](c2ccc(/C=C/c3ccccc3)cc2)C12CN(S(C)(=O)=O)C2	-7.4
N#C[C@H]1[C@@H](c2ccc(C#CC3(O)CCCC3)cc2)[C@H](CO)N1C(=O)C1CC1	n
O=C(C1CC1)N1CC(=O)N2[C@@H](CO)[C@@H](c3ccc(Br)cc3)[C@@H]2C1	n
CN1c2ccc(C3=CCCCC3)cc2[C@H]2[C@H](CCN2C(=O)Cc2ccccn2)[C@@H]1CO	n
CCCC#Cc1ccc([C@@H]2[C@H]3CN(S(=O)(=O)Cc4ccccc4)CC(=O)N3[C@H]2CO)cc1	n
COc1ccc2c3c([nH]c2c1)[C@H](CO)N(C)CC31CCN(C(=O)c2ccccn2)CC1	n
O=C(NC1CCCC1)N1CC(=O)N2[C@H](C1)[C@H](c1ccc(-c3ccc(F)cc3)cc1)[C@@H]2CO	n
COc1ccc(-c2ccc([C@@H]3[C@@H](CO)N4C(=O)CN(C(=O)C5CCOCC5)C[C@@H]34)cc2)cc1	n
C/C=C/c1ccc([C@H]2[C@@H](CO)N(CCC)[C@@H]2CN(CC)C(=O)c2ccccn2)cc1	n
O=C(NC1CCCCC1)N1CC(=O)N2[C@@H](CO)[C@@H](c3ccc(C4=CCCC4)cc3)[C@@H]2C1	n
O=C(c1cccnc1)N1CC(=O)N2[C@@H](CO)[C@H](c3ccc(/C=C/c4ccccc4)cc3)[C@@H]2C1	-15
COCC(=O)Nc1ccc2c(c1)[C@H]1C[C@@H](CC(=O)N3CCOCC3)O[C@@H](CO)[C@H]1O2	n
Cc1cccc(-c2ccc([C@@H]3[C@H]4CN(C(=O)NC(C)C)CCCCN4[C@H]3CO)cc2)c1	-12
SMILES	IDE exosite inh
CC(C)(O)C#Cc1ccc([C@H]2[C@@H](CO)N3CCCCN(C(=O)c4ccncc4)C[C@@H]23)cc1	n
O=C(NC1CCCC1)N1CCCCN2[C@H](C1)[C@H](c1ccc(/C=C/c3ccccc3)cc1)[C@@H]2CO	-13
CN(C)CC(=O)N1CC(=O)N2[C@@H](CO)[C@H](c3ccc(/C=C/c4ccccc4)cc3)[C@@H]2C1	-4.2
COCCNC(=O)C[C@H]1CC[C@H]2[C@@H](COC[C@@H](O)CN2Cc2ccc(Cl)c(Cl)c2)O1	n
O=C([C@H]1N[C@H]2c3ccc(-c4ccc(F)cc4)c(=O)n3C[C@H]2[C@@H]1CO)N1CCc2ccccc2C1	n
COc1ccccc1CN1[C@@H]2CNC[C@H]1C2c1ccc(/C=C/c2ccccc2)cc1 (stereo partly drawn)	n
C[C@@H]1CCCCO[C@@H](CN(C)S(=O)(=O)c2cn(C)cn2)[C@H](C)CN([C@H](C)CO)C(=O)c2cc(NC(=O)Nc3cccc4ccccc34)ccc2O1	n
C/C=C/c1ccc([C@H]2[C@H]3CN(C(=O)Nc4ccc(F)cc4)CC(=O)N3[C@H]2CO)cc1	n
O=C(NC[C@H]1N[C@H](CO)[C@@H]1c1ccccc1)c1ccccc1F	n
CC(C)CC#Cc1ccc([C@@H]2[C@@H](CO)N3C(=O)CN(S(=O)(=O)c4ccccc4)C[C@@H]23)cc1	n
CC(C)CC#Cc1ccc([C@@H]2[C@H](CO)N3C(=O)CN(C(=O)NC4CCCCC4)C[C@@H]23)cc1	n
CCCC#Cc1ccc([C@H]2[C@@H](CO)N3C(=O)CN(C(=O)Nc4cc(F)ccc4F)C[C@H]23)cc1	n
CC(C)NC(=O)N1CCCCN2[C@H](CO)[C@H](c3ccc(C#Cc4ccccc4F)cc3)[C@@H]2C1	-6.4
CCC(=O)N1CC(=O)N2[C@@H](CO)[C@@H](c3ccc(C#Cc4cccc(F)c4)cc3)[C@@H]2C1	-4.1
CC(C)NC(=O)N1CCCCN2[C@H](CO)[C@@H](c3ccc(C#CC4CC4)cc3)[C@H]2C1	n
COc1ccccc1-c1ccc([C@H]2[C@@H](CO)N3CCCCN(S(=O)(=O)c4cn(C)cn4)C[C@@H]23)cc1	n
OC[C@H]1[C@@H](c2ccc(C#Cc3ccccc3)cc2)[C@H]2CN(Cc3cncnc3)CCCCN21	n
COc1cccc(NC(=O)N2CC(=O)N3[C@H](CO)[C@@H](c4ccc(C#CCC5CCCC5)cc4)[C@H]3C2)c1	n
CC(C)[C@H]1C(=O)NCCC=CC[C@H](C)Oc2ccccc2C(=O)N1C (mixture of isomers)	n
COc1cccc(C#Cc2ccc([C@@H]3[C@@H](CO)N4C(=O)CN(C(=O)C5CC5)C[C@@H]34)cc2)c1	n
CCCNC(=O)N1[C@H](CO)[C@@H](c2ccccc2-c2cccc(C)c2)[C@@H]1C#N	n
C[C@@H]1CCCn2cc(nn2)COCCNC1=O	n
COc1cccc(NC(=O)N2CC(=O)N3[C@H](CO)[C@H](c4ccc(C5=CCCCC5)cc4)[C@@H]3C2)c1	n
COc1ccccc1-c1ccc([C@H]2[C@H](CO)N3CCCCN(S(=O)(=O)c4cn(C)cn4)C[C@@H]23)cc1	n
O=C(NC1CCCCC1)N1CC(=O)N2[C@H](CO)[C@@H](c3ccc(-c4cccc(F)c4)cc3)[C@H]2C1	n
SMILES	IDE exosite inh
CO[C@H]1CC[C@@H]2CCOc3ccc(C#N)cc3C(=O)N(C)C[C@@H](c3ccccc3)CC(=O)N(C)C[C@@H]1O2	n
O=C(C1CCCCC1)N1C[C@@H]2N[C@H](C1)C2c1ccc(-c2ccccc2F)cc1 (stereo partly drawn)	n
Cc1cccc(-c2ccc([C@H]3[C@@H](CO)N4CCCCN(S(=O)(=O)c5ccccc5C)C[C@@H]34)cc2)c1	n
O=C(c1ccncc1)N1CC(=O)N2[C@H](C1)[C@@H](c1ccc(/C=C/c3ccccc3)cc1)[C@@H]2CO	-6
C/C=C/c1ccc([C@H]2[C@H](CO)N3CCCCN(S(=O)(=O)c4cccc(C)c4)C[C@@H]23)cc1	n
COc1cccc(C#Cc2ccc([C@H]3[C@@H](CO)N4C(=O)CN(C(=O)c5ccncc5)C[C@H]34)cc2)c1	-8.4
